Screens deposited in PubChem by Broad Institute.
Sampled rows, rich in hits. Any-hit rate of the full collection: about 3.1%.
PAX8 inh HTS – PAX8 transcriptional activity inhibition; RMG-I TPO-luciferase reporter, SteadyGlo, 24 h; inhibition, % at 12.6 µM; 360,000 tested, 1.2% active;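 active = mean replicate inhibition at least 60% with every replicate also reaching 60%; inconclusive = only one of the two criteria is met; inactive = mean below 60% and not all replicates reaching 60%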;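 also: luciferase light reporting Pax8 driven TPO promoter activity; plate controls were median of neutral control wells for no effect and mitoxantrone controls for full effect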
HIV Env fusion – HIV envelope-mediated fusion inhibition; HeLa-JRFL Env/CEM21 cell fusion, luciferase; inhibition, % at 12.3 µM; 360,000 tested, 1.1% active;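 active = mean replicate inhibition score of at least 50 and every replicate individually at or above 50; inconclusive = only one of the two criteria met; inactive = mean below 50 and not all replicates reaching 50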;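 also: 0% = plate neutral controls and 100% = maraviroc near 300 nM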
INS-1E GSIS act – GLuc luminescence reporter in INS-1E cells, primary screen for activators of glucose-dependent secretion of insulin | activation, % at 16.6 µM | 370,000 tested, 0.61% active | INS-1E GLuc reporter insulin secretion, 2-3 h;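 active = lowest replicate activation of at least 40%, so every replicate reaches that level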;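 also: 0% = median of neutral control wells and 100% = median of IBMX positive control wells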
EWS-Fli block – EWS/Fli transcriptional activity inhibition; A673 NR0B1-luciferase reporter, viability-normalised; inhibition, % at 12.6 µM; 350,000 tested, 0.67% active; AID 651661;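 active = mean inhibition of at least 50% after viability correction, with every replicate also passing that limit; inconclusive = mean reaches 50% but only one of two replicates passes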;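 also: firefly luciferase signal divided by Alamar Blue viability fluorescence both relative to DMSO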
miR122 inh – blocks miR-122 activity in Huh7 sensor cells | Huh7 miR-122 Renilla luciferase sensor, 48 h; neutral wells = 0, positive control = 100 | activation (reporter increase), % at 12.5 µM | 340,000 tested, 0.3% active | AID 602342;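 active = mean replicate activation score at least 90 and every replicate individually at or above 90; inconclusive = only one of the two criteria met; inactive = neither criterion met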;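 also: higher luciferase means less miR-122 activity so hits act as miR-122 inhibitors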
C2C12 statin – suppression of simvastatin myotoxicity; C2C12 myotubes + simvastatin, ATP luminescence, 48 h; scaled: DMSO 0, geranylgeraniol control 100; rescue of ATP level, % at 7.49 µM; 330,000 tested, 0.78% active; AID 602340;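 active = mean ATP rescue above about 67%, or every replicate alone reaching that limit, limit read from the data, passing the limit was not always enough; inconclusive = no clear call, values can overlap the other calls; inactive = mean under the limit and some replicate under it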;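 also: myotubes were challenged with 10 µM simvastatin during compound exposure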
Active calls of the source: *; ? = inconclusive; / = no result given; [ ] = dose if it differs, or a comment.

SMILES | PAX8 inh HTS | HIV Env fusion | INS-1E GSIS act | EWS-Fli block | miR122 inh | C2C12 statin
N#Cc1ccc(-c2cccs2)nc1SCc1cccnc1 | 50 | -130 | 6 | 54* | 19 | /
CO[C@@H](CN(C)S(=O)(=O)c1ccc(Cl)cc1)[C@@H](C)CN([C@@H](C)CO)S(=O)(=O)c1cccc(Cl)c1 | -2 | 43[16.7 µM] | -31 | -3 | / | 10
COc1ccc(NC(=O)Nc2ccc3c(c2)C(=O)N([C@H](C)CO)C[C@H](C)[C@H](CN(C)CC2CC2)OCCCC[C@H](C)O3)cc1 | 3 | 64*[16.7 µM] | 10 | / | 0[16.7 µM] | /
COc1cc(OC)c(OC)cc1/C=N/n1c(C)nc2ccccc2c1=O | -10 | 3 | 43* | -7 | 7 | -7
Nc1nc(F)nc2c1ncn2[C@@H]1O[C@H](CO)[C@@H](O)[C@@H]1O | 60 | 62* | 10 | 16 | 1 | -6
C=CCn1c(-c2cc(OC)c(OC)c(OC)c2)n[nH]c1=S | / | / | / | 3 | -8 | /
CCOC(=O)C1(C)C=C(Nc2ccc(OC)cc2)C(=O)N1c1ccc(OC)cc1 (configuration not stated) | 2 | 14 | 59* | / | 2 | /
COc1ccc(-c2noc(CCCCC(=O)N3CCN(c4cc(C)ccc4C)CC3)n2)cc1 | 41 | 68* | -53 | 44 | -5 | -28
COC(=O)/C=c1/sc2n(c1=O)CCN=2 | / | / | 0 | / | 0 | -22
CC(NC(=O)c1ccccc1NC(=O)CN1CCc2ccccc2C1)c1ccccc1 (configuration not stated) | 18 | 69* | -11 | 20 | 0 | -6
CCCN(C)C[C@@H]1Oc2cc(-c3ccc(C#N)cc3)ccc2S(=O)(=O)N([C@@H](C)CO)C[C@@H]1C | -16 | -7[16.7 µM] | 21 | 9 | / | 2
CCNC(=O)C[C@H]1CC[C@@H]2[C@H](COc3ccc(NC(=O)Cc4ccccc4)cc3C(=O)N2C)O1 | -11 | 0[16.7 µM] | 0 | 4 | -6[16.7 µM] | -1
Cc1ccccc1-c1ccc([C@@H]2[C@@H](CO)N3C(=O)CN(C(=O)Cc4ccccn4)C[C@H]23)cc1 | -4 | / | 6 | 1 | / | /
Cn1cccc1C(=O)OCC(=O)NCCCc1ccccc1 | -11 | 15 | 8 | -2 | -7 | 14
C[C@@H]1CCCCO[C@H](CN(C)Cc2ccncc2)[C@H](C)CN([C@H](C)CO)C(=O)c2cc(NC(=O)Nc3cccc4ccccc34)ccc2O1 | / | -30[16.7 µM] | -18 | 8 | -1[16.7 µM] | /
CC[C@H](CO)Nc1nc(Nc2cccc(Cl)c2)c2ncn(C(C)C)c2n1 | 78* | 7 | -13 | 4 | -8 | -29
C=CCn1c(SCC(=O)NCCCC)nc2scc(-c3ccco3)c2c1=O | / | / | / | / | 0 | /
O=C(C[C@@H]1CC[C@H]2[C@@H](COC[C@@H](O)CN2C(=O)c2ccc(F)cc2)O1)NC1Cc2ccccc2C1 | 1 | 67*[16.7 µM] | -1 | -3 | 0[16.7 µM] | 3
CC(=O)N1CCN(c2ccc(NC(=O)COc3ccc(Cl)cc3Cl)cc2)CC1 | 11 | 53* | / | / | 4 | 25
Cc1ccc(C)c(/C(O)=C2\C(=O)C(=O)N(CCCn3ccnc3)C2c2ccncc2)c1 (configuration not stated) | -5 | -8 | / | / | 4 | 84*
COc1cccc(Nc2nc(C(N)CO)cs2)n1 (configuration not stated) | 7 | 16 | 41* | 4 | -4 | -1
O=S(=O)(N[C@H]1CC[C@@H](CCn2cc(C3CC3)nn2)O[C@@H]1CO)c1ccc(Cl)cc1 | 4 | 3[16.7 µM] | 7 | -1 | / | 2
C[C@H]1CCCCO[C@H](CN(C)Cc2ccc(Cl)c(Cl)c2)[C@@H](C)CN([C@@H](C)CO)C(=O)c2cc(NC(=O)Nc3ccc(C(F)(F)F)cc3)ccc2O1 | 78* | 15[16.7 µM] | 12 | 7 | 2[16.7 µM] | -230
COc1ccc(OC)c(/C=C/C(=O)OCC(=O)N2CCCC2)c1 | 5 | / | 10 | 1 | -4 | -2
